Values joined by “and” are separate entries in the source; they are usually repeats but may differ in a detail not shown here. Equal values may be shown once. Results filed as inconclusive are left out. Entries that show only a call come without a potency. Active and inactive are the calls of the source. Unless noted, the call rests on the fitted dose curve; in most records, active means well fitted curve in the direction sought with a large enough effect; inconclusive means small, poorly fitted or top-dose-only effect, or another doubt; inactive means no such curve, though single readings can be large; an effect the other way counts as inactive or inconclusive.
Columns and labels:
[1] = Quantitative high throughput screen for delayed death inhibitors of the malarial parasite plastid, 48 hour incubation (AID 488752); further: nearly all actives have a fitted effect of over 65% in size; further: potency means the concentration at half of the fitted maximal effect
In short: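 Luciferase-expressing P. falciparum in RBCs, 2% Hct, 0.1% parasitemia final; RPMI 1640 + 0.5% Albumax; 48 h, 37 C, 5% CO2; luminescence readout, signal drop = growth inhibition.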

[2] = molecular target: Thioredoxin reductase 1, cytoplasmic (Rattus norvegicus) (UniProt O89049); experiment: qHTS Assay for Substrates of Mammalian Selenoprotein Thioredoxin Reductase 1 (TrxR1) (AID 488772);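 further: series mostly up to about 57 µM; a drop in NADPH fluorescence below the no-compound background marks a TrxR1 substrate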
In short: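 In this dual-purpose format, potential substrates are identified from the first fluorescence read after selenite addition, not from the 8-minute delta. Rat enzyme is preincubated with NADPH and then with compound at ~22 deg C.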

[3] = molecular target: Thioredoxin reductase 1, cytoplasmic (Rattus norvegicus) (UniProt O89049); experiment: qHTS Assay for Inhibitors of Mammalian Selenoprotein Thioredoxin Reductase 1 (TrxR1) (AID 488773); details: Potency: inhibition;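 further: drop in NADPH fluorescence over an 8 min run after selenite addition; series mostly up to about 57 µM; nearly all actives have a fitted effect of over 40% in size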
In short: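 Inhibition is scored from the loss of NADPH fluorescence between first and last reads of an 8-min kinetic run. Selenite (400 uM) was the substrate, added after 15 min compound preincubation at room temperature.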

[4] = molecular target: Flap endonuclease 1 (Homo sapiens) (UniProt P39748); experiment: qHTS Validation Assay for the Inhibitors of Human Flap endonuclease 1 (FEN1) (AID 488816)
In short: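 qHTS format: compounds and 10 nM FEN1 incubated 15 min at room temperature before adding 50 nM substrate. Cleavage followed by reads at 0 and 15 min; normalized data fitted to a four-parameter Hill curve.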

[5] = molecular target: M-phase phosphoprotein 8 (Homo sapiens) (UniProt Q99549); experiment: qHTS Validation Assay for Inhibitors for MPP8 Chromodomain Interactions with Methylated Histone Tails (AID 488949);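 further: AlphaScreen signal from MPP8 chromodomain bound to biotinylated H3K9me3 peptide; top concentration of the series differs between compounds; nearly all actives have a fitted effect of over 55% in size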
M-phase phosphoprotein 8 (Homo sapiens), sequence (Q99549 whole entry, looked up): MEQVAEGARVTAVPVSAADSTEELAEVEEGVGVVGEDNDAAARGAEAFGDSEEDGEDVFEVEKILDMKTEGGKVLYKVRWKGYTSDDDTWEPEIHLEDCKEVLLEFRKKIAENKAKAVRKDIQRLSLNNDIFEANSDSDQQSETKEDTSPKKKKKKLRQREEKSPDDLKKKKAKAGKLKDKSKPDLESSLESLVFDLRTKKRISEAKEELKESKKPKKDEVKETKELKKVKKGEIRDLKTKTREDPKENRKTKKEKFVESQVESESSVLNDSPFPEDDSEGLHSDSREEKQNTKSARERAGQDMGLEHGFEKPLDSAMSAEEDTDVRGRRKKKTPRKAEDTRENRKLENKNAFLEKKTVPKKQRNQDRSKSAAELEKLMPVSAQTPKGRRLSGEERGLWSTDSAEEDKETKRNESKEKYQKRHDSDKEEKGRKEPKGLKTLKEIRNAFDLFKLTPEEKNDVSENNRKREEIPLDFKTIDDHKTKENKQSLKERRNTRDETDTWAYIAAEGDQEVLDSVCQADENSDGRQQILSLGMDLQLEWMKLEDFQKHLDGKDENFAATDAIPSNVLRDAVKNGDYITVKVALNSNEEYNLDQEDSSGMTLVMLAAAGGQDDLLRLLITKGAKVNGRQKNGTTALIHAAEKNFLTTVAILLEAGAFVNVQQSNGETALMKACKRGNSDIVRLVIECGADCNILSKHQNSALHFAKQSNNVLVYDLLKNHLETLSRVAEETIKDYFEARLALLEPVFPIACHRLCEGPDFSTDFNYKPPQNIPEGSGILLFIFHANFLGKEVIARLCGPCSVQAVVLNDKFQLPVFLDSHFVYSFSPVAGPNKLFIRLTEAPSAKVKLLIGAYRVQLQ
In short: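 MPP8 (50 nM) was preincubated with biotinylated H3(1-18)K9me3 peptide (50 nM) in PBS pH 7.4, 0.01% Tween-20 for 30 min at room temperature, then with compounds for 30 min; binding was detected by AlphaScreen.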

[6] = molecular target: Chromobox protein homolog 1 (Homo sapiens) (UniProt P83916); experiment: qHTS Validation Assay for Inhibitors of HP1-beta Chromodomain Interactions with Methylated Histone Tails (AID 488953); further: nearly all actives have a fitted effect of over 50% in size; further: potency means the concentration at half of the fitted maximal effect
Chromobox protein homolog 1 (Homo sapiens), sequence (P83916 whole entry, looked up): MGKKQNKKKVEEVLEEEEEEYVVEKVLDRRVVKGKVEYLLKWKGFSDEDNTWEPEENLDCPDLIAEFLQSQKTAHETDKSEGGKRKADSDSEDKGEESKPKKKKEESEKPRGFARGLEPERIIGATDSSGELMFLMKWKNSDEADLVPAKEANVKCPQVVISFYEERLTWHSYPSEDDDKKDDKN
In short: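 AlphaScreen proximity readout: streptavidin donor and Ni-chelate acceptor beads, 10 ug/mL final, 30 min dark, RT. Complex of 50 nM HP1-beta and 50 nM b-H3(1-18)K9me3 formed 30 min, then compound-treated 30 min; PBS pH 7.4/0.01% Tween-20.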

[7] = molecular target: Methanococcus maripaludis chaperonin (MmCpn) (UniProt Q6LX38); experiment: High-Throughput Screening for Modulators of Cytosolic Chaperonin Activity: MmCpn Primary Screen (AID 488978);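 further: 50 nM MmCpn enzyme hydrolysing 30 µM ATP at 37 °C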
Methanococcus maripaludis chaperonin (MmCpn), sequence (Q6LX38 1-543): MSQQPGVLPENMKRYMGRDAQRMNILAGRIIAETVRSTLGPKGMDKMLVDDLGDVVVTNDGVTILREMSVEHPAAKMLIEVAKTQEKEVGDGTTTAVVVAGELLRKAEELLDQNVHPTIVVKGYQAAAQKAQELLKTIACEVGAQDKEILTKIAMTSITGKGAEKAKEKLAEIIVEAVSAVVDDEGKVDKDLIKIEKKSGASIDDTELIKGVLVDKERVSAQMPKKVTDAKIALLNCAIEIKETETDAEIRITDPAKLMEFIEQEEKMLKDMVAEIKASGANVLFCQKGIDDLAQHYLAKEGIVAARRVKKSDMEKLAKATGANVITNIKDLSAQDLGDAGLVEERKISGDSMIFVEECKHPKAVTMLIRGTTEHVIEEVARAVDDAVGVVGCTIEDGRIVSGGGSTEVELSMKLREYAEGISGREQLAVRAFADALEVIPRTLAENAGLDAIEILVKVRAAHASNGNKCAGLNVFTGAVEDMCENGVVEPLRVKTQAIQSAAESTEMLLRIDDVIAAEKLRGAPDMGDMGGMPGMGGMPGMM
In short: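 MmCpn (50 nM final) was preincubated with compound 5 min at RT, then 30 uM ATP (final) was added and the reaction ran 10 min at 37C. ADP produced was detected by Transcreener HTRF (ex 320 nm; em 590/665 nm).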

[8] = molecular target: Thyrotropin receptor (Homo sapiens) (UniProt P16473); experiment: qHTS Assay for Antagonists of the Thyroid Stimulating Hormone Receptor (AID 488980); further: series mostly up to about 58 µM
Thyrotropin receptor (Homo sapiens), sequence (P16473 whole entry, looked up): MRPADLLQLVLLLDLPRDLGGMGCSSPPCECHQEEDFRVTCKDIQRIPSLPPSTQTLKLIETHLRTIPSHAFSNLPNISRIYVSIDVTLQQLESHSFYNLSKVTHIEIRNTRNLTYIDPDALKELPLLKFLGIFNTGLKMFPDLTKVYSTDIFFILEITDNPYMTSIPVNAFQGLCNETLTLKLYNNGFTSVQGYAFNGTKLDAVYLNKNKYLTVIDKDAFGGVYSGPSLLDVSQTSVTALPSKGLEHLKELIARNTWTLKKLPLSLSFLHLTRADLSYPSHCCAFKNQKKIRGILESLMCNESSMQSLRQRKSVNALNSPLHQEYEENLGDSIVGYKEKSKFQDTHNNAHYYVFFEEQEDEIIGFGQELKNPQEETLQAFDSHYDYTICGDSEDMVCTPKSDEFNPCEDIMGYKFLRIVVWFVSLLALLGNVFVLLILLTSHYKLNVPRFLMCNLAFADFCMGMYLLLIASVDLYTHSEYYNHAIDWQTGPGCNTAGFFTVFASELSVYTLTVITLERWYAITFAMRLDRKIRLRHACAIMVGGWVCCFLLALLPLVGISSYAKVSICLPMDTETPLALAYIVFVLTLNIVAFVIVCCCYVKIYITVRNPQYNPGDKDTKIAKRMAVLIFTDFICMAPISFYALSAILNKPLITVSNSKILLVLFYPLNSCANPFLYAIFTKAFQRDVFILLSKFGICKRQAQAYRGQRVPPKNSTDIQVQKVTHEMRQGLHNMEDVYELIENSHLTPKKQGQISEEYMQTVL
In short: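 HEK293 cells transfected with human TSHR, suspended in HEPES-buffered HBSS with 70 uM RO 20-1724, were treated with compounds plus TSH at EC80 (4 nM final). cAMP was measured by competitive HTRF (cryptate anti-cAMP antibody, cAMP-d2 acceptor).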

[9] = molecular target: D(1A) dopamine receptor (Homo sapiens) (UniProt P21728); experiment: HTS Assay for Allosteric Agonists of the Human D1 Dopamine Receptor: Primary Screen for Agonists (AID 488981)
In short: (§1)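 Calcium flux in an inducible, force-coupled HEK293 Trex D1 line (overnight at 30 C): agonist mode is the 180 s kinetic read after compound; potentiator mode is the following 180 s read after dopamine at EC20.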

[10] = molecular target: D(1A) dopamine receptor (Homo sapiens) (UniProt P21728); experiment: HTS Assay for Allosteric Agonists of the Human D1 Dopamine Receptor: Primary Screen for Potentiators (AID 488982)
In short: as §1

[11] = Validation screen for small molecules that induce genotoxicity in human embryonic kidney (HEK293T) cells expressing luciferase-tagged ELG1 (AID 493106)
In short: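 qHTS format; 2,000 HEK293T ELG1-luc cells/well; 23 nL compound via pin tool; 16 hr, 37 °C/5% CO2; ONE-Glo, 30 min RT; luminescence read.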

[12] = molecular target: Thyrotropin-releasing hormone receptor (Homo sapiens) (UniProt P34981); experiment: qHTS for Small Molecule Agonists and Allosteric Enhancers of Human TRH Receptor: Validation Screen for Agonists (AID 493127;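 active means calcium activation more than 3 SD above the typical response in the agonist read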;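 further: intracellular calcium rise by fluo-8 fluorescence before TRH EC20 addition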); details: TRH receptor agonist cell assay; at 2 µM; stronger effect = higher value
Thyrotropin-releasing hormone receptor (Homo sapiens), sequence (P34981 whole entry, looked up): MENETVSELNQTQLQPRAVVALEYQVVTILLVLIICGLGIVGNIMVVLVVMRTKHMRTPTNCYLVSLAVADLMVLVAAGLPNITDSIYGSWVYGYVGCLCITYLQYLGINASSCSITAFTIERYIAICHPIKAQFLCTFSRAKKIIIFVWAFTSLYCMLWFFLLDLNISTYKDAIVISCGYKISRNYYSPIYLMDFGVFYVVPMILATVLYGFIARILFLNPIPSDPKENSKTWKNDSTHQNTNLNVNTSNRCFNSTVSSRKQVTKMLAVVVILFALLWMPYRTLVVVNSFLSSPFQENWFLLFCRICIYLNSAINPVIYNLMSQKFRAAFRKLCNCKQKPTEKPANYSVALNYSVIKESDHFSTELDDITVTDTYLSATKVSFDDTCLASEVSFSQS
In short: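 Read-out: intracellular calcium release measured kinetically by FDSS (fluo-8, ex 480/em 530 nm), 1 reading/s after a 10-cycle baseline. TRHR cells, 2000/well, cultured 18 h at 33.5C, dye-loaded at room temp. Compound-evoked positive calcium signal flags agonists.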

[13] = Nrf2 qHTS screen for inhibitors: Validation (AID 493153; active means well fitted inhibition curve with a large enough effect in the main read-out, with a control signal flat, not every such curve was filed as active); details: Potency: luciferase luminescence; viability change: measured here: cytotoxicity max response
In short: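 Concentration-response test in A549 ARE_Fluc reporter cells (5% FBS OPTI-MEM), compound exposure 18-24 h at 37°C, 5% CO2. Cell viability measured first by CellTiter-Fluor fluorescence; ARE-driven luciferase luminescence then measured as Nrf2 activity.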

[14] = qHTS for Inhibitors of Cell Surface uPA Generation: Validation Assay (AID 493164);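 further: RAW 264.7 macrophage cells exposed to compound for 18 h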
In short: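 Compounds are titrated over seven points (2.45 nM–38.3 uM final) onto pre-plated RAW 264.7 cells and incubated for 18 h. Retained intracellular ATP, measured with ATP-Lite, indicates blocked lethal factor entry.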

[15] = molecular target: Galactokinase (Homo sapiens) (UniProt P51570); experiment: qHTS Validation Assay for Inhibitors of Human Galactokinase (GALK) (AID 493189)
Galactokinase (Homo sapiens), sequence (P51570 whole entry, looked up): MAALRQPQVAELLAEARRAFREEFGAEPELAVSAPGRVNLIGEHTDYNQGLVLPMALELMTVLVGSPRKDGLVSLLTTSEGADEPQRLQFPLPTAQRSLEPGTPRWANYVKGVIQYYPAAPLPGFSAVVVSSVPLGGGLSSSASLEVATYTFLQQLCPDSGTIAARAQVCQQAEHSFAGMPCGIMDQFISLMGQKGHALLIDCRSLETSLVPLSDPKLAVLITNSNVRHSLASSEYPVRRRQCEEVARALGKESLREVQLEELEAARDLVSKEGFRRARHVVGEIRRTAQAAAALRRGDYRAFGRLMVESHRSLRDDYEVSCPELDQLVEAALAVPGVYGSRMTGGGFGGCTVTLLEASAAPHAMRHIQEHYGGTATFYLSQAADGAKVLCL
In short: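 GALK (5 nM) with 35 uM ATP and 100 uM galactose in HEPES pH8.0, MgCl2, NaCl, DTT, BSA; 1 h at room temperature. Residual ATP read by Kinase-Glo Plus luminescence after 10 min.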

[16] = molecular target: Transient receptor potential cation channel subfamily V member 1 (Homo sapiens) (UniProt Q8NER1); experiment: HTS Assay for Compounds that Act as Enhancers of the Vanilloid Receptor 1 (AID 488979)
In short: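 Calcium influx kinetics via Fluo-8 (480/520 nm) in TRPV1-expressing cells, 2000/well cultured overnight at 35.5C. Compound-alone read 3 min (agonist phase), followed by EC20 capsaicin challenge for 2 min (enhancer phase).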

[17] = molecular target: D(1A) dopamine receptor (Homo sapiens) (UniProt P21728); experiment: HTS Assay for Allosteric Agonists of the Human D1 Dopamine Receptor: Primary Screen for Antagonists (AID 488983);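 further: calcium flux response to an EC80 dopamine challenge measured with no-wash dye; nearly all actives have a fitted effect of over 65% in size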
In short: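 Calcium flux readout, no-wash dye, inducible HEK293 T-REx D1 line (force-coupled). Compound added after 10 s baseline, 180 s kinetic read; then dopamine at EC80, further 180 s read.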

[18] = molecular target: ATP-dependent 6-phosphofructokinase (Trypanosoma brucei brucei) (UniProt O15648); experiment: qHTS Assay to Find Inhibitors of T. brucei phosphofructokinase: hit validation (AID 492961);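 further: luminescence reports ADP formed as PFK phosphorylates fructose-6-phosphate with ATP; series mostly up to about 51 µM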
In short: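 In this biochemical qHTS validation, titrated compounds were tested against 1.25 nM PFK with 0.1 mM ATP and 0.5 mM F6P. Percent activity came from controls lacking or containing enzyme.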

[19] = molecular target: ATPase family AAA domain-containing protein 5 (Homo sapiens) (UniProt Q96QE3); experiment: Validation screen for small molecules that inhibit ELG1-dependent DNA repair in human embryonic kidney (HEK293T) cells expressing luciferase-tagged ELG1 (AID 493107);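 further: cells co-treated with the DNA-damaging agent 5-fluorouridine alongside compound; series mostly up to about 46 µM; inhibitors lower the ELG1-luciferase luminescence signal; nearly all actives have a fitted effect of over 70% in size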
ATPase family AAA domain-containing protein 5 (Homo sapiens), sequence (Q96QE3 whole entry, looked up, the tested form may be a part): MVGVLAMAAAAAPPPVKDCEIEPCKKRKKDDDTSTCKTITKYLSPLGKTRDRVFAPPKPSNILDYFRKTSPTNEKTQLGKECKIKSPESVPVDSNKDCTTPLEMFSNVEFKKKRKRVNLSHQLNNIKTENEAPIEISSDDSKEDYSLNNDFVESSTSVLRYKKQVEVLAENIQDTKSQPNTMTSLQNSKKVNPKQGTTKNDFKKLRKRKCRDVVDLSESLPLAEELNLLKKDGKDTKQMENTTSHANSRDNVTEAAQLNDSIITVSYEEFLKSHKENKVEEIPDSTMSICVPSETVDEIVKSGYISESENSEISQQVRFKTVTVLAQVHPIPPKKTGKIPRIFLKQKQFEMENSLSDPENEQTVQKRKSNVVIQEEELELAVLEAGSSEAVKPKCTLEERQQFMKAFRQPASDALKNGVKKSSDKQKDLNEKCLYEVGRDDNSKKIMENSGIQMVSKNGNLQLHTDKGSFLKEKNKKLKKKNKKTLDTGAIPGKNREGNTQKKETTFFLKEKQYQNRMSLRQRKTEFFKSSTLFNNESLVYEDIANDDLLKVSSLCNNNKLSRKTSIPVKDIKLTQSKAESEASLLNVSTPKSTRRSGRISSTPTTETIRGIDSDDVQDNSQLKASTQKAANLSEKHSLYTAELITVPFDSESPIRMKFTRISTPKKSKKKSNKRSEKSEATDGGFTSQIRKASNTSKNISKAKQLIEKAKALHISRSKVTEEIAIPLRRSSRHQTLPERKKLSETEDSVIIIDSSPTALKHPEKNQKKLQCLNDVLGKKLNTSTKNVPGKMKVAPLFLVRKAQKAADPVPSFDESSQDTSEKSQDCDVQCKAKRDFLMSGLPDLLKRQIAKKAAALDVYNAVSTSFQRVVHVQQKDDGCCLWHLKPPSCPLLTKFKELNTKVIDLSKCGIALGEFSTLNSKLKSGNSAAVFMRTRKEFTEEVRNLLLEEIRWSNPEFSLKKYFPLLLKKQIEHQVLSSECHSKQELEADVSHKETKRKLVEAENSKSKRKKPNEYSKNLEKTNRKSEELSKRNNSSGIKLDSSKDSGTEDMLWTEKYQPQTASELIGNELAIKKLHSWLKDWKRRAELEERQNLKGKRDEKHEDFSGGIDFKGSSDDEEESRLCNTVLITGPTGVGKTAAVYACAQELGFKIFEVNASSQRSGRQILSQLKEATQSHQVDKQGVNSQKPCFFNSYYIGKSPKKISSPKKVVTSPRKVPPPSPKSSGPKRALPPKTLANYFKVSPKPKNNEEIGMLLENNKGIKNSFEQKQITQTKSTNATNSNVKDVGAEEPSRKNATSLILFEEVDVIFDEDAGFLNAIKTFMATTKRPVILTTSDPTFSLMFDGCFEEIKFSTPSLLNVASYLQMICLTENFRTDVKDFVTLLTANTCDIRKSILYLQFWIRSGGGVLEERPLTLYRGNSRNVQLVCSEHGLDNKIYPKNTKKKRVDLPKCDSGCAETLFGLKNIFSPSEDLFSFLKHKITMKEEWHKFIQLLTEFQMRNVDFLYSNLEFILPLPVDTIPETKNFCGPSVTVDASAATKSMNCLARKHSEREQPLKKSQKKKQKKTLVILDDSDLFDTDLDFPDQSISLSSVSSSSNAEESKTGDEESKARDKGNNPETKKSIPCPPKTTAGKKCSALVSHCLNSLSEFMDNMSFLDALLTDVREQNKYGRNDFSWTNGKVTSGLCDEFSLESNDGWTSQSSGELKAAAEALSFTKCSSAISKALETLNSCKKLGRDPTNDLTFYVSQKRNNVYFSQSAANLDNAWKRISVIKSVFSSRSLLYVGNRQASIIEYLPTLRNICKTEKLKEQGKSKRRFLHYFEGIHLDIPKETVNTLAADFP
In short: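 ELG1-luciferase HEK293T reporter; 5-fluorouridine + compound/DMSO, 16 hr, 37 °C, 5% CO2; ONE-Glo 30 min RT; luminescence read, qHTS format.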

| SMILES | Potency [1] | outcome [2] | Potency [3] | Potency [4] | Potency [5] | Potency [6] | outcome [7] | outcome [8] | Potency [9] | Potency [10] | Potency [11] | activation [12] | Potency [13] | viability change [13] [%] | outcome [14] | Potency [15] | outcome [16] | Potency [17] | Potency [18] | Potency [19] |
| --- | --- | --- | --- | --- | --- | --- | --- | --- | --- | --- | --- | --- | --- | --- | --- | --- | --- | --- | --- | --- |
| CN(C)CCCN1c2ccccc2CCc2ccc(Cl)cc21 | 1.31 µM (active) | inactive | inactive | inactive | inactive | inactive | inactive | inactive | inactive | inactive | inactive | 1.88% (inactive) | inactive | -5.04 | inactive | inactive | – | – | – | – |
| COc1ccc2[nH]cc(CCNC(C)=O)c2c1 | inactive | inactive | inactive | inactive | inactive | inactive | inactive | inactive | inactive | inactive | inactive | -2.38% (inactive) | inactive | -12.9 | inactive | inactive | inactive | inactive | – | – |
| Clc1ccccc1C(c1ccccc1)(c1ccccc1)n1ccnc1 | 1.04 µM (active) | inactive | inactive | inactive | inactive | 0.0084 µM (active) | inactive | inactive | inactive | inactive | inactive | -13.1% (inactive) | – | – | inactive | inactive | inactive | inactive | inactive | – |
| NCCc1cnc[nH]1 | inactive | – | inactive | inactive | inactive | inactive | inactive | inactive | inactive | inactive | inactive | 1.06% (inactive) | inactive | 1.05 | inactive | inactive | inactive | inactive | – | – |
| COc1cc2nc(N3CCN(C(=O)C4COc5ccccc5O4)CC3)nc(N)c2cc1OC (stereo not given) | 4.15 µM (active) | inactive | inactive | – | inactive | – | inactive | inactive | inactive | inactive | inactive | – | – | – | inactive | inactive | inactive | – | – | – |
| CC1COc2c(N3CCN(C)CC3)c(F)cc3c(=O)c(C(=O)O)cn1c23 (stereo not given) | inactive | inactive | inactive | – | inactive | inactive | inactive | inactive | inactive | inactive | inactive | 1% (inactive) | – | – | inactive | inactive | inactive | inactive | – | inactive |
| NC(=O)NO | inactive | – | inactive | inactive | inactive | inactive | inactive | inactive | inactive | inactive | inactive | 1.12% (inactive) | inactive | -1.36 | inactive | inactive | inactive | inactive | – | inactive |
| Cn1c(=O)c2c(ncn2C)n(C)c1=O | inactive | inactive | inactive | – | inactive | inactive | inactive | – | inactive | inactive | inactive | – | – | – | inactive | – | inactive | inactive | – | – |
| CNCCCC12CCC(c3ccccc31)c1ccccc12 | inactive | inactive | – | inactive | inactive | inactive | inactive | inactive | – | inactive | inactive | 3.31% (inactive) | inactive | 1.81 | inactive | inactive | – | – | – | – |
| O=C(Nc1ccc([N+](=O)[O-])cc1Cl)c1cc(Cl)ccc1O | – | inactive | inactive | inactive | inactive | inactive | inactive | inactive | inactive | inactive | inactive | – | – | – | inactive | inactive | inactive | – | – | – |
| CC(COc1ccccc1)N(CCCl)Cc1ccccc1 (stereo not given) | inactive | inactive | inactive | – | – | – | inactive | inactive | inactive | inactive | inactive | – | – | – | inactive | inactive | inactive | inactive | – | – |
| CC12CC3CC(C)(C1)CC(N)(C3)C2 | inactive | inactive | inactive | – | inactive | inactive | inactive | inactive | inactive | inactive | inactive | – | inactive | -3.89 | inactive | inactive | – | inactive | – | inactive |
| CC(C)Cc1ccc(C(C)C(=O)O)cc1 (stereo not given) | inactive | inactive | inactive | – | inactive | inactive | inactive | inactive | inactive | inactive | inactive | 0.375% (inactive) | inactive | 7.62 | inactive | – | – | inactive | – | inactive |
| CC(C)NCC(O)c1ccc(O)c(O)c1 (stereo not given) | inactive | inactive | – | inactive | inactive | 0.0106 µM (active) | inactive | inactive | inactive | inactive | inactive | 0.688% (inactive) and 0.188% (inactive) | inactive | -5.16 | inactive | inactive | inactive | inactive | – | – |
| COc1cc2c(c(OC)c1OC)-c1ccc(OC)c(=O)cc1[C@@H](NC(C)=O)CC2 | inactive | inactive | – | – | inactive | – | inactive | inactive | inactive | inactive | – | 0% (inactive) | – | – | inactive | inactive | inactive | inactive | inactive | inactive |
| CC(C(=O)O)c1cccc(C(=O)c2ccccc2)c1 (stereo not given) | inactive | inactive | inactive | – | inactive | inactive | inactive | inactive | inactive | inactive | inactive | 1.12% (inactive) | inactive | -3.76 | inactive | inactive | inactive | inactive | – | – |

Reference: PubChem BioAssay (NCATS)
